High-throughput results deposited in PubChem BioAssay by National Center for Advancing Translational Sciences (NCATS).
DT40 TDP1 no CPT: qHTS for Inhibitors of human tyrosyl-DNA phosphodiesterase 1 (TDP1): qHTS in cells in absence of CPT; AID 686978, 2013; Potency, µM (highest dose often 46.2 µM), inactives show at the highest dose activity change, negative = growth inhibition, hits mostly inhibitors; DT40 Tdp1-/- hTDP1 cells, no CPT, ATP luminescence, 48 h; actives 15% (n = 420,000); also: potency is read from the fitted curve at half-maximal effect; nearly all actives have a fitted effect of over 55% in size
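Camptothecin absent (DMSO only). Human TDP1-complemented DT40 knockout cells, 400 cells/well, 37 °C for minimum 48 hr; ATP measured via CellTiter-Glo, 30 min dark incubation, luminescence.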
TDP1 cell CPT: qHTS for Inhibitors of human tyrosyl-DNA phosphodiesterase 1 (TDP1): qHTS in cells in presence of CPT | chicken DT40 Tdp1-/-;hTDP1 cells + 20 nM CPT, ATP luminescence, 48 h | AID 686979, 2013 | actives 12% (n = 420,000) | Potency, µM (doses to about 46.2 µM), for the others: top-dose activity change, negative = growth inhibition, actives largely listed as inhibitors; also: potency is read from the fitted curve at half-maximal effect; nearly all actives have a fitted effect of over 55% in size
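Cell growth measured by CellTiter-Glo luminescence after a minimum 48 h, 37 C compound exposure with 20 nM CPT in Tdp1-knockout DT40 cells stably expressing hTDP1, seeded 400/well; qHTS titration format.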
HT1080 IDH1KD tx: qHTS for induction of synthetic lethality in tumor cells producing 2HG: qHTS for the HT-1080-IDH1KD cell line | HT-1080 IDH1 knockdown viability, ATP luminescence, 48 h | Potency, µM (highest dose often 46.1 µM), for the others: at the highest dose activity, negative = toxicity, usual class: cytotoxic | AID 686971, 2013 | actives 2% (n = 360,000);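 also: potency is read from the fitted curve at half-maximal effect; 0% = DMSO wells and -100% = cell-free medium wells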
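Assay cells: HT-1080 with IDH1 knockdown, 750 per well, RPMI/5% FBS. Exposure: 48 h at 37 °C following 2 h pre-incubation. Read: CellTiter-Glo luminescence; fitted concentration-response, curve class assigned.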
ELG1 DNA repair: qHTS screen for small molecules that inhibit ELG1-dependent DNA repair in human embryonic kidney (HEK293T) cells expressing luciferase-tagged ELG1 | Potency, µM (top dose mostly 46.1 µM), without a hit: at the highest dose activity change, negative = inhibition, most hits filed as inhibitors | actives 2.3% (n = 330,000) | HEK293T ELG1-luciferase reporter, luminescence, 16 h; DNA damage induced by 5-fluorouridine | AID 504467, 2011; also: potency is read from the fitted curve at half-maximal effect; nearly all actives have a fitted effect of over 55% in size
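In this reporter screen, reduction of luminescence relative to DMSO vehicle indicated activity. Compounds and 5-fluorouridine were added together to 2,000 cells per well, incubated for 16 hr at 37 °C, then developed with ONE-Glo.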
IL-1B inflam inh: qHTS for Inhibitors of Inflammasome Signaling: IL-1-beta AlphaLISA Primary Screen; THP-1 LPS/ATP IL-1B secretion, AlphaLISA, 16 h; active compounds read low; activity change, % at 57.5 µM; actives 4.7% (n = 360,000); in the data active = activity change below about -50%; inconclusive = mostly about -30% to -49%
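THP-1 cells pretreated 1 hr with compounds (up to 57.5 uM final), then stimulated with LPS (250 ng/mL final) plus ATP (1.25 mM final); secreted IL-1B measured by AlphaLISA after 16 hr, decreased signal indicating inhibition.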
HT1080-NT tox: qHTS for induction of synthetic lethality in tumor cells producing 2HG: qHTS for the HT-1080-NT fibrosarcoma cell line; HT-1080-NT fibrosarcoma viability, CellTiter-Glo ATP luminescence, 48 h; Potency, µM (titrated, usually from 46.1 µM), inactives show at the highest dose activity, negative = less viability, most hits filed as cytotoxic; actives 1.6% (n = 360,000);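 also: NT is the 2HG producing partner of a matched IDH1 knockdown line; potency is read from the fitted curve at half-maximal effect; 0% = DMSO-treated cells and -100% = media-only wells without cells; nearly all actives have a fitted effect of over 55% in size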
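A 48-hour cytotoxicity screen used HT-1080-NT cells plated 2 hours before compound delivery. ATP-based CellTiter-Glo luminescence measured viability, normalized to DMSO and no-cell controls.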
Numbers without * were called inactive; ? = inconclusive; . = not tested or not shown; ! = a repeat was not active; [ ] = another dose, or the depositor's remark. Most compounds without a hit are left out; they make up all but 19% or so of the library. Unless noted, calls follow the shape of the dose curve; as a rule, active = well fitted curve in the direction sought with a large enough effect; inconclusive = small, poorly fitted or top-dose-only effect, or another doubt; inactive = no such curve, though single readings can be large; an effect the other way counts as inactive or inconclusive. Unless noted, % is scaled to controls: 0 for no effect and ±100 for the full control effect.

SMILES | DT40 TDP1 no CPT | TDP1 cell CPT | HT1080 IDH1KD tx | ELG1 DNA repair | IL-1B inflam inh | HT1080-NT tox
O=C(CCCn1c(=O)c2cccn2c2cccnc21)NCCc1ccc(Cl)cc1 | 23µM* | 21µM* | 9% | -3% | -27 | 27%
c1ccc(CC2CCN(C3=Nc4cccc5cccc3c45)CC2)cc1 | 9.2µM* | ? | 21µM* | 6% | -30 | ?
CC(C)CC(=O)NC(NC(=O)CC(C)C)c1cccc([N+](=O)[O-])c1 | -4% | 18% | -4% | 1% | 0 | 7%
CCCOc1ccc(C(=O)C(CN2CCOCC2)c2ccccc2)cc1 (configuration not stated) | 8.2µM* | 13µM* | 16µM* | ? | -97* | 18µM*
CCCn1c(NC(=O)CN2C(=O)NC3(CCCCC3)C2=O)nc2ccccc21 | 23µM* | ? | -28% | 0% | 5 | ?
CSc1cccc(NS(=O)(=O)c2ccc3[nH]cc(C(=O)N4CCCCCC4)c(=O)c3c2)c1 | -11% | -23% | . | . | . | .
CCn1c(CNC(=O)COc2ccc(C(C)C)cc2)nnc1SCC(=O)Nc1ccccc1C(C)C | 16µM* | 16µM* | ? | ? | -20 | ?
O=[N+]([O-])c1ccc(N=Cc2ccc(Br)c([N+](=O)[O-])c2)cc1 | 5.2µM* | 5.2µM* | -14% | 1% | -99* | ?
Cn1cc(CC(=O)N2CCN(c3ccccc3F)CC2)c2ccccc21 | ? | ? | 1% | 11% | -27 | -15%
COc1ccc(NC(=O)c2ccc3c(c2)CCN3S(=O)(=O)c2ccc(C)cc2)cc1Cl | -13% | -24% | . | . | . | .
Cc1cc(F)ccc1N1CCC(N2CCN(C(C)C)C(CCO)C2)CC1 (configuration not stated) | 23µM* | ? | -10% | -18% | -3 | -3%
Cc1ccc(S(=O)(=O)N(C)C)cc1NC(=S)NC(=O)C12CC3CC(CC(C3)C1)C2 | 8.2µM* | 9.2µM* | 1% | 8% | 42 | 3%
CN1CCN(c2ncc3nc(-c4cn(C)c5ccccc45)c(=O)n(C)c3n2)CC1 | 23µM* | 23µM* | . | . | . | .
CC(C)(C)NC(=O)C(c1ccccc1)n1c(=O)c(-c2cc3ccccc3[nH]2)nc2ccccc21 (configuration not stated) | ? | ? | ? | . | 68 | ?
CCN1C(=O)[C@H]2[C@@H](c3ccc(-c4ccc(C(C)=O)cc4)cc3)N3CCCC[C@@]3(C(=O)OC)[C@H]2C1=O | 12µM* | ? | 4% | ? | -20 | 2%
CC(=O)OC(COC1C[C@@H]2CC[C@@]1(C)C2(C)C)C[N+]1(C)CCCCC1 (some centres not stated) | 18µM* | ? | -8% | -28% | -14 | -2%
CC(=O)N1CCCN(Cc2cn(-c3ccc(C)cc3)nc2-c2cccc(C)c2)CC1 | ? | ? | -2% | ? | ? | 19%
Cc1ccc2c(c1)N(C(=O)CCC(=O)N1CCC(C(N)=O)CC1)CC(C)O2 (configuration not stated) | 5% | 26µM* | 3% | 5% | -5 | 0%
O=C(NC1CCCN(CCc2ccccc2)C1)C1CCCC1 (configuration not stated) | 10% | 30% | 6% | 11% | 17 | 19%
O=C(Cn1ccc2ccccc2c1=O)N1CCN(Cc2ccc3c(c2)OCO3)CC1 | ? | -19% | -3% | ? | -21 | -6%
CCOC(=O)[C@]12CCCC=C1N(Cc1cccc3ccccc13)C(=O)[C@H](CC(=O)NCCCCc1ccccc1)C2 | ? | ? | -12% | . | -1 | -25%
CCOC(=O)c1ccc2nc(C(F)(F)F)[nH]c(=O)c2c1 | 7.3µM* | 16µM* | -2% | 5% | 0 | -1%
CCCc1nc2ccc(C(=O)OC)cn2c1Cc1ccccc1C(F)(F)F | 16µM* | ? | ? | . | 15 | ?
N#CCc1ccc(NC(=O)Nc2cccc(Cl)c2)cc1 | ? | 16µM* | 2% | 7% | -30 | -2%
CCN(C(=O)COC(=O)c1c(C)nn(-c2ccccc2)c1C)C1CCS(=O)(=O)C1 (configuration not stated) | -3% | 14% | -4% | ? | 38 | -15%
SMILES | DT40 TDP1 no CPT | TDP1 cell CPT | HT1080 IDH1KD tx | ELG1 DNA repair | IL-1B inflam inh | HT1080-NT tox
COc1cc(NC(=O)CSc2nnc(-c3ccncc3)o2)cc(OC)c1OC | -5% | -11% | 19% | 3% | 16 | 5%
COc1cc(CN2CCCC(n3cc(C(=O)N4CCCCC4)nn3)C2)cc(OC)c1OC (configuration not stated) | -2% | -10%[9.04 µM] | . | . | . | .
COC(=O)c1c(-c2ccc(Cl)cc2)noc1N1CCN(c2cccc(OC)c2)CC1 | 5.8µM* | 16µM* | . | . | . | .
NC(CCc1ccccc1)c1csc(Nc2ccc(C(F)(F)F)cn2)n1 (configuration not stated) | ? | 21µM* | ? | . | -28 | -28%
CSCCC(=O)N(C)CC1CCN(CCc2cccc(C(F)(F)F)c2)CC1 | -13% | -6% | 3% | -2% | -13 | 4%
COc1ccccc1N1Cc2ccccc2C1 | 16µM* | 26µM* | 0% | 12% | 19 | -3%
Cc1ccc(S(=O)(=O)Nc2ccccc2/C=N/c2nc3ccccc3n2C(C)C)cc1 | 21µM* | 18µM* | 15µM* | ? | -4 | 18µM*
Cc1cccc(C)c1-n1nnnc1C(c1ccnc2ccccc12)N1CCN(c2ccccc2F)CC1 (configuration not stated) | ? | ? | 13% | . | 23 | 19%
C=Cc1ccc(S(=O)(=O)O)cc1 | -12% | 2% | . | . | . | .
CCC(=O)/C=C1/Sc2ccc(OC)cc2N1CC | ? | 10µM* | 1%[9.24 µM] | ? | 0 | -5%
Cc1ccc(S(=O)(=O)N2CCC3(CC2)OCCO3)cc1 | 16% | -5% | 1% | -6% | 7 | 9%
CCOc1cc(NC(=O)c2ccccn2)c(OCC)cc1NC(=O)c1ccc(Cl)cc1 | 1.2µM* | 1.5µM* | 1% | -2% | 29 | 4%
